Structures are written as SMILES. The panel holds about 83,000 compounds, 20% with a hit somewhere; the sample as a whole holds those more often.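 Testing used 96-well plates and a 48-hour single-concentration exposure. Example: -40 means 40% of the starting cells died.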 Unmarked numbers belong to inactive results. Calls of active or inactive are those of the source. How the source made its calls: active means growth percent below 10; inactive means the rest.

The test system of the test is T-47D breast. Description: NCI-60 one-dose screen, 48 h (100 = growth as untreated, 0 = no growth, -100 = all killed). Particulars: 10 µM.
In the case of `COc1cc(-c2nc3cc(Cl)c(Cl)cc3[nH]2)ccc1OCC(=O)NN`, the growth was 66.9%.

With `CC1(C)Cc2c(cn(Cc3ccccc3)c2-c2ccccc2)-c2oncc21`, the growth is 75.7%.

Turning to `CCOc1ccc(-n2cc(-c3ccc(N(C)C)cc3)[n+]3c2CCCCC3)cc1`, the growth was 0.571% (active).

Turning to `O=C(COCc1c(-c2ccccc2)no[n+]1[O-])Nc1nc(-c2ccc(Cl)cc2)cs1`, the growth was 103%.

With `CCN(Cc1ccccc1)C1CCN(Cc2cc(Br)ccc2O)CC1`, the growth was 44.3%.

For `COCc1cc2c(cc1Br)OCO2`, the growth was 98.4%.

Turning to `COc1cc(/C=C/C(=O)c2cc(-c3ccc(C(F)(F)F)cc3)ccc2O)cc(OC)c1OC`, the growth is 35.7%.

Turning to `Cc1cc(C#Cc2ccccc2)ccc1-n1c(/C=C/c2cc(O)ccc2O)nc2ccccc2c1=O`, the growth is -16.8% (active).

In the case of `COc1cc(-c2nc3ccc(C)cc3[nH]2)ccc1OCC(=O)N=Nc1c(O)[nH]c2ccccc12`, the growth is -61.2% (active).

`COc1cc(-c2nc(-c3nnc(-c4cccnc4)o3)c3ccccn23)cc(OC)c1OC`: the growth is 100%.

`COc1cccc(C2(C)Nc3ccccc3-c3nc4ccccc4n32)c1` (configuration not stated): the growth is 98.5%.

On to `COc1cc(CSc2nc3ccc(Cl)cc3c(=O)n2Cc2ccccc2)cc(OC)c1OC`, for which the growth is 33.9%.

On to `CC(C)c1[nH]nc2c(NCc3ccc(-c4ccccn4)cc3)nc(SCCN(C)C)nc12`, for which the growth is -6.72% (active).

Turning to `OC(CNC1CCCC1)Cn1c2ccccc2c2ccccc21` (configuration not stated), the growth is -1.44% (active).

In the case of `O=c1cc(CSc2nnc(-c3ccccc3)n2-c2ccc(F)cc2)c2ccc3ccccc3c2o1`, the growth was 76.7%.

For `CC[C@@]1(C(N)=O)CC2C=CC1C2` (some centres not stated), the growth was 103%.

With `CCCCOCC(=O)NC(NP(=O)(N(C)C)N(C)C)C(Cl)(Cl)Cl` (configuration not stated), the growth is 7.73% (active).

As for `COc1ccccc1S(=O)(=O)Nc1ccc2c(c1)CN(C)C(=O)N2`, the growth was 31.4%.

With `O=C1CC(c2cccc(-c3cccnc3)c2)=Nc2ccc(Br)cc2N1`, the growth is -11.6% (active).

As for `N#Cc1c2c([nH]c(=O)c1C(N)=O)CCCCC2`, the growth was 79.2%.

Consider `CCOC(=O)C(CCC1=NC(C)(C)CC(C)O1)C(=O)OCC` (configuration not stated), for which the growth is 102%.

On to `COc1cc(Nc2ccnc(N3CCN(c4ccnc5cc(Cl)ccc45)CC3)n2)cc(OC)c1`, for which the growth is -16.6% (active).

As for `CS(=O)(=O)Nc1ccc(OCc2nnc(-c3ccc(Cl)cc3)o2)c(F)c1`, the growth is 63.1%.

As to `COc1cc(C2CC(=O)Nc3c2c(C)nn3-c2nc3ccccc3[nH]2)cc(OC)c1O` (configuration not stated), the growth is 83.5%.

Consider `CCCCCCN=C(N)CCCCCCCCCCC(N)=NCCCCCC`, for which the growth was 12.2%.

Take `COc1ccc(-c2ccc(-c3ccc(C(=N)N)c(F)c3)s2)cc1`: the growth is -64% (active).

`Oc1ccccc1-c1nnc(Cn2c(Cc3cccc4ccccc34)nc3ccccc32)o1`: the growth is 89.6%.

With `FC(F)(F)c1ccc(-c2nc(-c3nc4cc(Cl)c(Cl)cc4[nH]3)c3ccccn23)cc1`, the growth was 61.6%.

In the case of `CC(=O)Nc1ccc(Sc2ccc(NC(C)=O)cc2)cc1`, the growth is 70.6%.

For `CNC(=O)c1cc(Oc2ccc(NC(=O)Nc3ccc(Cl)c(OC(C)C)c3)c(F)c2)ccn1`, the growth was 9.9% (active).

As to `c1ccc(OCCC[P+](c2ccccc2)(c2ccccc2)c2ccccc2)cc1`, the growth is 13.3%.

`CN(C)c1ccc2c(c1)OC(N)=C(C#N)C2c1ccc2c(c1)CCCN2C` (configuration not stated): the growth is 44.5%.

Consider `CCOC(=O)Nc1ccc2c(c1)C(=O)N(CCOC)c1ccccc1O2`, for which the growth is 30.5%.

On to `COc1cccc2c1O/C(=C\c1ncc([N+](=O)[O-])n1C)C2=O`, for which the growth is 97.5%.

Turning to `O=C1/C(=C/c2ccc(O)cc2O)N=C2SCCCN12`, the growth was 85%.

Turning to `O=S(=O)(NC1c2ccccc2Oc2ccccc21)c1cc(Cl)ccc1Cl`, the growth is 74.1%.

For the molecule `CCCCN(CCCC)c1ccc(C(=NC(C)CCCN(CC)CC)c2ccc(N(C)C)cc2)cc1` (configuration not stated), the growth was -55.8% (active).
